According to PubChem BioAssay (NCATS):
Results filed as inconclusive are left out. Active and inactive are the calls of the source. Calls come from the whole dose curve; as a rule, active = well fitted cell-killing curve with a large enough effect; inconclusive = small, poorly fitted or top-dose-only effect, or effect the other way; inactive = flat fitted curve, though single readings scatter.

tested on: C33A; assay: Primary qHTS to identify gynecologic anti-cancer compounds using libraries of approved drugs and bioactive compounds (AID 1345084); conditions: Gynecologic cancer cell panel viability, ATPlite luminescence, 48 h; series mostly up to 57.5 µM; activity change, negative = cytotoxicity: at the top concentration; note: nearly all actives have a fitted effect of over 55% in size
Outline: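 Five-point cytotoxicity, 48 h drug exposure at 37 C, 5% CO2, on cells seeded 16 h beforehand. ATP content read by ATPlite luminescence.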
% is set by controls: 0 for no effect and ±100 for the full control effect; potency is the fitted concentration of half-maximal effect.

Row | SMILES | activity change, negative = cytotoxicity | Potency
1 | COC(=O)c1ccc(OC(CO)C(O)c2ccc(O)c(OC)c2)c(OC)c1 (stereo not given) | 3.14% [at 38.5 µM] (inactive) | 
2 | COc1ccc2nc(S(=O)(=O)Cc3ncc(C)c(OC)c3C)[nH]c2c1 | 0.549% (inactive) | 
3 | CC(=O)c1cc2c(cc1O)OC(C)(C)C=C2 | 5.61% (inactive) | 
4 | COc1ccc([C@@]2(O)c3c(ccc(CC=C(C)C)c3O)NC(=O)[C@@H]2OC)cc1 | -3.57% [at 38.5 µM] (inactive) | 
5 | COC(=O)C1=CO[C@@H](O[C@@H]2O[C@H](CO)[C@@H](O)[C@H](O)[C@H]2O)[C@H]2[C@@H]1C=C[C@@]21C=C([C@H](C)O)C(=O)O1 | 12.1% [at 25.3 µM] (inactive) | 
6 | c1ccc(N2CCN(CCc3nn[nH]n3)CC2)cc1 | 10.6% (inactive) | 
7 | Cc1cc2c(c(=O)[nH]1)OC(C(O)CC(C)C)O2 (stereo not given) | -9.56% (inactive) | 
8 | CC(=O)c1ccc2c(c1)C(O)C(C(C)(C)O)O2 (stereo not given) | 8.29% (inactive) | 
9 | CC1(C)CC[C@]2(C(=O)O[C@@H]3O[C@H](CO[C@@H]4O[C@H](CO)[C@@H](O)[C@H](O)[C@H]4O[C@@H]4O[C@H](CO)[C@@H](O)[C@H](O)[C@H]4O)[C@@H](O)[C@H](O[C@@H]4O[C@H](CO)[C@@H](O)[C@H](O)[C@H]4O)[C@H]3O)CC[C@]3(C)C(=CCC4[C@@]5(C)CC[C@@H](O)[C@@](C)(C(=O)O[C@@H]6O[C@H](CO)[C@@H](O)[C@H](O)[C@H]6O)C5CC[C@]43C)[C@@H]2C1 (stereo not given in full) | -23% [at 6.55 µM] (inactive) | 
10 | CC1=C(C)C(=O)OC(C(C)C2CCC3C4CC=C5CC(OC6OC(COC7OC(CO)C(O)C(O)C7O)C(O)C(O)C6O)CC(O)C5(C)C4CCC23C)C1 (stereo not given) | -19.9% [at 25.3 µM] (inactive) | 
11 | CC(C)=CCC[C@](C)(O)[C@H]1CC[C@]2(C)[C@@H]1[C@H](O)CC1[C@@]3(C)CC[C@H](O)C(C)(C)C3[C@@H](O[C@@H]3O[C@H](CO)[C@@H](O)[C@H](O)[C@H]3O[C@@H]3OC[C@@H](O)[C@H](O)[C@H]3O)C[C@]12C (stereo not given in full) | 11.2% [at 25.3 µM] (inactive) | 
12 | C[C@@H]1CC[C@@]2(OC1)O[C@H]1C[C@H]3[C@@H]4CC=C5C[C@@H](O)CC[C@]5(C)[C@H]4CC[C@]3(C)[C@H]1[C@@H]2C | 13.4% [at 25.3 µM] (inactive) | 
13 | CC(C)[C@@H](CS(=O)(=O)C(C)C)N1C(=O)[C@@](C)(CC(=O)O)C[C@H](c2cccc(Cl)c2)[C@H]1c1ccc(Cl)cc1 | -3.67% (inactive) | 
14 | CC(C)=CCC[C@](C)(O[C@@H]1O[C@H](CO)[C@@H](O)[C@H](O)[C@H]1O)[C@H]1CC[C@]2(C)[C@@H]1[C@H](O)CC1[C@@]3(C)CC[C@H](O)C(C)(C)C3[C@@H](O[C@@H]3O[C@H](CO)[C@@H](O)[C@H](O)[C@H]3O)C[C@]12C (stereo not given in full) | -3.95% [at 25.3 µM] (inactive) | 
15 | C/C=C(/COC(=O)/C(C)=C/C)C(=O)OC(CC)c1ccc(OC)c(OC)c1 (stereo not given) | 7.06% [at 38.5 µM] (inactive) | 
16 | COc1ccc2cc(C(C)C(=O)Oc3ccc(C(N)=S)cc3)ccc2c1 (stereo not given) | 2.6% (inactive) | 
17 | C/C=C1\[C@H](O[C@@H]2O[C@H](CO)[C@@H](O)[C@H](O)[C@H]2O)OC=C(C(=O)OC)[C@H]1CC(=O)O | -12.5% [at 25.3 µM] (inactive) | 
18 | C[C@@H]1O[C@@H](O[C@H]2[C@H](OC(=O)[C@]34CCC(C)(C)C[C@H]3C3=CCC5[C@@]6(C)C[C@H](O)[C@H](O[C@@H]7O[C@H](CO)[C@@H](O[C@H]8OC[C@](O)(CO)[C@H]8O)[C@H](O)[C@H]7O)[C@@](C)(CO)C6[C@H](O)C[C@@]5(C)[C@]3(C)C[C@H]4O)OC[C@H](O)[C@@H]2O)[C@H](O)[C@H](O)[C@H]1O[C@@H]1OC[C@@H](O)[C@H](O[C@@H]2OC[C@](O)(CO)[C@H]2O)[C@H]1O (stereo not given in full) | -2.68% [at 6.55 µM] (inactive) | 
19 | CC(C)C(=O)OC[C@H]1O[C@H](O[C@H]2O[C@H](CO)[C@@H](O)[C@H](O)[C@H]2O)[C@H](O)[C@@H](O)[C@@H]1O | 1.17% [at 25.3 µM] (inactive) | 
20 | O=C(COc1cccc2c(=O)[nH]ccc12)c1ccccc1 | 14.5% (inactive) | 

Row | SMILES | activity change, negative = cytotoxicity | Potency
21 | CC(=O)N1CCN(Cc2ccc([C@H](C)Nc3nccc(N4C(=O)OC[C@@H]4C(C)C)n3)cc2)CC1 | -2.2% (inactive) | 
22 | CCC(Nc1ncnc2nc[nH]c12)c1nc2cccc(F)c2c(=O)n1-c1ccccc1 (stereo not given) | -1.82% (inactive) | 
23 | CC(C(O)/C=C/C(C)(C)O)C1CCC2(C)C3C(=O)C=C4C(CCC(O)C4(C)C)C3(C)CCC12C (stereo not given) | 25.4% [at 25.3 µM] (inactive) | 
24 | c1ccc(-c2ncc(CN3CCN(c4ncccn4)CC3)[nH]2)cc1 | 1.19% (inactive) | 
25 | CC[C@@H](O)C[C@@H]1C(C)=C[C@@H]2CCCC[C@@H]2[C@@]1(C)C(=O)O | 0.664% (inactive) | 
26 | O=C(/C=C/c1ccc(O)cc1)OC1[C@H](O)CC(O)(C(=O)O)C[C@H]1O (stereo not given in full) | -2.22% [at 38.5 µM] (inactive) | 
27 | O=[N+]([O-])c1cn2c(n1)OCC(OCc1ccc(OC(F)(F)F)cc1)C2 (stereo not given) | 17.1% (inactive) | 
28 | C=C1CCC2C(C)(C)CCC[C@]2(C)[C@H]1C/C=C(\CO)C(=O)C(=O)O (stereo not given in full) | -0.303% [at 38.5 µM] (inactive) | 
29 | C=CC[C@]12C[C@@H](OC)C(=O)C(OC)=C1O[C@@H](c1cc(OC)c3c(c1)OCO3)[C@@H]2C | 3.65% [at 25.3 µM] (inactive) | 
30 | COCC1OC(OC(C)(C)C2CCC3(C)C=C(C4CCC5C4(C)CC(O)C4OC(C(C)(C)OC6OC(CO)C(O)C(O)C6NC(C)=O)CCC45C)CCC3O2)C(NC(C)=O)C(O)C1O (stereo not given) | 10.6% [at 11.6 µM] (inactive) | 
31 | CCCCc1nc2cc(/C=C/C(=O)NO)ccc2n1CCN(CC)CC |  | 5.01 µM (active)
32 | CN1CCc2nc(C(=O)N[C@@H]3C[C@@H](C(=O)N(C)C)CC[C@@H]3NC(=O)C(=O)Nc3ccc(Cl)cn3)sc2C1 | 3.51% (inactive) | 
33 | C[C@@]1(O)[C@H](O)[C@@H](CO)O[C@H]1n1ccc(N)nc1=O | -7.4% (inactive) | 
34 | COc1ccc(-c2nc(-c3ccc(-c4cccc(Cl)c4)o3)[nH]c2-c2ccc(OC)cc2)cc1 | -18.1% (inactive) | 
35 | CCOCCn1nc(CC)c2nc(N3CCC(C(=O)O)CC3)nc(Nc3cc(C)ccn3)c21 | -2.07% (inactive) | 
36 | C=CCC1=C[C@]2(OC)[C@H](C)[C@@H](c3ccc(O)c(OC)c3)O[C@]2(OC)CC1=O | 3.94% [at 38.5 µM] (inactive) | 
37 | Cc1ccc(Cc2c(C)nc3nc(SCC(=O)NCCN4CCNCC4)nn3c2C)cc1 | 4.14% (inactive) | 
38 | CC1CC[C@]2(C(=O)O)CC[C@]3(C(=O)O)C(=CCC4[C@@]5(C)CC[C@H](OC6OC(C)C(O)C(OC7OC(CO)C(O)C(O)C7O)C6O)C(C)(C)C5CC[C@]43C)C2C1C (stereo not given in full) | 5.32% [at 25.3 µM] (inactive) | 
39 | C=C1CC[C@@H]2[C@@](C)(CO[C@@H]3O[C@H](CO)C(O)[C@H](O)C3O)[C@H](O)CC[C@@]2(C)[C@@H]1CC/C(C)=C/CO (stereo not given in full) | -18.4% [at 11.6 µM] (inactive) | 
40 | O=C(Nc1ccc(-c2ccncc2)cc1)N[C@H](CO)c1ccccc1 | -1.12% (inactive) | 
